Screening data as filed in PubChem.
A selection: hits, their analogues and other compounds. The true share with any hit is near 8.8%.
HTT aggregate = qHTS Multiplex Assay to Identify Dual Action Probes in a Cell Model of Huntington: Aggregate Formation (GFP). PC12 HttQ103-GFP aggregates, Acumen cytometry, 40 h. Potency, µM (top dose mostly 46.1 µM), without a hit: top-dose activity change, negative = inhibition, usual class: inhibitors. AID 1688, 2009. 1.1% of 220,000 active; also: % is scaled to controls: 0 for no effect and ±100 for the full control effect; nearly all actives have a fitted effect of over 60% in size
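PC12 cells with ecdysone-inducible HTT exon1 Q103-GFP, induced by 100 nM tebufenozide, given compounds in a concentration series. GFP aggregates (1–25 um, 6 SD above background) counted in lysates by laser-scanning cytometry, 488 nm excitation.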
HPGD inh = qHTS Assay for Inhibitors of HPGD (15-Hydroxyprostaglandin Dehydrogenase) | Potency, µM, for inactives: top-dose activity change, negative = inhibition, hits mostly inhibitors | 4.3% of 150,000 active | purified HPGD, NADH fluorescence kinetic, PGE2 substrate; active = well fitted inhibition curve with a large enough effect, not every such curve was filed as active; inconclusive = small, poorly fitted or top-dose-only effect, or another doubt; inactive = no such curve, though single readings can be large or run the other way; also: % is scaled to controls: 0 for no effect and ±100 for the full control effect
Target sequence (P15428 whole entry, looked up): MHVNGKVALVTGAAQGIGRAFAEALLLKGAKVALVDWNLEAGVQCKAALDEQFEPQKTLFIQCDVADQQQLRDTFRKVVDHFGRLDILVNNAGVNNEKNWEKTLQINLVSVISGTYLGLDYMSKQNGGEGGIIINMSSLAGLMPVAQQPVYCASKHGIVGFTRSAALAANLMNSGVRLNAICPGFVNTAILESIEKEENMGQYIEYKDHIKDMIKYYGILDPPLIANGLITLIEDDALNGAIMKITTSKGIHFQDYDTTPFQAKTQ
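NADH formation kinetics: reaction with 30 uM PGE2 and 1 mM NAD+ (final), 20 nM enzyme, Tris-HCl pH 8 with Tween 20, after 15 min compound preincubation at room temperature. Fluorescence change, last versus first of five reads.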
HTT ATP protect = qHTS Multiplex Assay to Identify Dual Action Probes in a Cell Model of Huntington: Cytoprotection (ATP); Potency, µM (top dose mostly 56.4 µM), for the others: cytoprotection (ATP increase), hits mostly activators; AID 1471, 2008; 0.14% of 230,000 active; PC12 HTT-Q103 induced, cytoprotection, ATP luminescence, 40 h; also: % of control where 0% means no effect; nearly all actives have a fitted effect of over 45% in size
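Compounds added alongside 100 nM tebufenozide, which induces toxic Q103 huntingtin exon 1-GFP in stable PC12 cells; surviving cells quantified by luminescent ATP measurement. Medium: phenol red-free DMEM, 5% equine and 5% calf serum.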
ALDH1A1 inh = qHTS Assay for Inhibitors of Aldehyde Dehydrogenase 1 (ALDH1A1). Purified ALDH1A1, NADH fluorescence, propionaldehyde substrate. 7.3% of 220,000 active. AID 1030, 2008. Potency, µM (top dose mostly 75.3 µM), for inactives: at the top dose activity, negative = inhibition, hits mostly inhibitors; active = well fitted inhibition curve with a large enough effect, not every such curve was filed as active; inconclusive = small, poorly fitted or top-dose-only effect, or another doubt; inactive = no such curve, though single readings can be large or run the other way;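 also: plate controls were no enzyme wells and a reference inhibitor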
Target sequence (P00352 whole entry, looked up): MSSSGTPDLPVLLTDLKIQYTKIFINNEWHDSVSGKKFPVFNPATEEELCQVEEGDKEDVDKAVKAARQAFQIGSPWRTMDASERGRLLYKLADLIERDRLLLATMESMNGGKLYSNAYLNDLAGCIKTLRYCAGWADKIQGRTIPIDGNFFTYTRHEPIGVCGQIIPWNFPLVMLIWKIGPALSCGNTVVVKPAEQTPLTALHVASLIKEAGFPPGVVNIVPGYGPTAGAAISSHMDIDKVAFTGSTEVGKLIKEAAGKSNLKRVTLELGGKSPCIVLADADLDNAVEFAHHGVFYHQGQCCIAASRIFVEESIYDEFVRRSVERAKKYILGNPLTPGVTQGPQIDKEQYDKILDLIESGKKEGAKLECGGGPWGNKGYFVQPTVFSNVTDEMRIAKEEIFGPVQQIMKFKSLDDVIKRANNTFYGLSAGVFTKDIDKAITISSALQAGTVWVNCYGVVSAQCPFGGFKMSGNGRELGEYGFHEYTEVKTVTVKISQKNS
LMNA splice mod = qHTS Assay for Modulators of Lamin A Splicing; AID 1487, 2009; 0.01% of 200,000 active; Potency, µM (doses to about 46.1 µM), for the others: at the top dose ratio change, negative = inhibition, most hits filed as inhibitors; HeLa LMNA splicing GFP/RFP minigene ratio, 48 h; active = well fitted inhibition curve with a large enough effect in the signal ratio, with a control signal flat, not every such curve was filed as active; inconclusive = small, poorly fitted or top-dose-only effect, or effect the other way, or a change in a side signal; the % refers to the signal ratio; also: % is scaled to controls: 0 for no effect and ±100 for the full control effect
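S3 HeLa cells stably expressing lamin A-EGFP splicing minigene plus DsRed2, 600 cells/well, 48 h compound exposure at 37C. Laser-scanning cytometry; analysed as GFP (500-530 nm)/RFP (575-640 nm) total intensity ratio; 0.5% DMSO vehicle.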
* = called active by the depositor; u = inconclusive; x = not tested or not shown; ! = not confirmed by another sample; [ ] = dose if it differs, or a comment. Unless noted, calls follow the shape of the dose curve; as a rule, active = well fitted curve in the direction sought with a large enough effect; inconclusive = small, poorly fitted or top-dose-only effect, or another doubt; inactive = no such curve, though single readings can be large; an effect the other way counts as inactive or inconclusive. Potency is read from the fitted curve at half-maximal effect.

SMILES	HTT aggregate	HPGD inh	HTT ATP protect	ALDH1A1 inh	LMNA splice mod
CN(C)CCN(C)CCc1ccc(Cl)c(Cl)c1	x	-6%	-13%	-11%	x
CC(C)C[C@H](NC(=O)[C@H](Cc1ccccc1)NC(=O)CNC(=O)[C@H](CS)N(C(=O)[C@@H](N)Cc1ccc(O)cc1)C(C)(C)C)C(=O)N([C@H](C(=O)O)[C@H](C)O)C(C)(C)C	x	x	5%	-5%	x
COc1cc(CN2CCN(C(=O)COc3ccccc3)CC2)cc(OC)c1OC	-8%	-5%	-33%	u	9%
CCN(CC)c1ccc(/C=C2/C(=O)NC(=O)N(CC3CCCO3)C2=O)cc1 (configuration not stated)	21%	35µM*	-9%	0.63µM*	4%
O=C1NC(=O)N(Cc2cccs2)C(=O)/C1=C/c1ccc(N2CCOCC2)cc1	0%	x	-41%	7.1µM*	-6%[46 µM]
N/C(=N\N=C/c1ccc(-c2ccc(O)c(C(=O)O)c2)o1)N[N+](=O)[O-]	-1%	7.1µM*	-36%	u	11%
CCOC(=O)CBr	x	-12%	17%	u	x
COC(C)(C)C	x	-3%	-5%	18µM*	x
C[C@H](CCC(=O)O)[C@H]1CC[C@@H]2[C@H]3CC[C@H]4C[C@@H](O)CC[C@@]4(C)[C@H]3CC[C@]21C	x	6%	2%[40.3 µM]	8%[20.9 µM]	u
CN1Cc2c(ccc3c2OCO3)[C@@H]2[C@@H](O)Cc3cc4c(cc3[C@@H]21)OCO4	x	-2%	-75%	u	u
C=CCN1C(=O)/C(=C/c2cc(C)n(-c3ccccn3)c2C)C(=O)NC1=S	-15%	13µM*	x	u	4%
[N-]=[N+]=[N-]	x	-10%	6%	18µM*	x
COc1ccc(CCNCc2ccncc2)cc1OC	10%	-8%	3%	13µM*	11%
c1ccc2ncccc2c1	x	-7%	9%	x	x
CCCCOC(C)=O	x	-10%	-18%	u	x
Nc1c(Br)cc([N+](=O)[O-])cc1[N+](=O)[O-]	x	-2%	-46%	25µM*	x
N[C@@H](Cc1c[nH]c2cc([N+](=O)[O-])ccc12)C(=O)O	x	-8%	10%[10 µM]	4%[13.5 µM]	x
CN1C(=O)C(Cc2c[nH]c3ccccc23)C(=O)N(C)C1=O	-16%	u	-11%[0.074 µM]	14µM*	-20%
C=C(COC(=O)CCC(=O)O)CC1CC(O)[C@]2(C)OC3CC4OC5C[C@]6(C)O[C@]7(C)CCC8OC9C[C@]%10(C)OC%11C(C)=CC(=O)OC%11CC%10OC9C[C@@H](C)C8OC7CC6O[C@]5(C)C/C=C\C4OC3CC2O1 (some centres not stated)	u	x	11%[10 µM]	x	x
O=P(O)(O)c1ccccc1 (tested in a mixture with another compound)	x	-7%	11%[10 µM]	11%[13.5 µM]	x
C=C1CC2C(CC[C@]3(C)C(=O)CCC23)[C@]2(C)C=CC(=O)C=C12 (some centres not stated)	16%	-9%	u	28µM*	u
CCOc1ccc(/C=C2/C(=O)NC(=O)N(CCc3ccc(F)cc3)C2=O)cc1	-9%	10µM*	2%[10 µM]	1.4µM*	-8%
Clc1ccc2ccccc2c1	x	-2%	9%	-5%	x
Cc1cc(OC(=O)CCNC(=O)OC(C)(C)C)c2c3c(c(=O)oc2c1)CCC3	-1%[9.22 µM]	u	-22%[0.074 µM]	1.8µM*	u
O=C1NC(=O)N(Cc2ccco2)C(=O)/C1=C/c1cccn1CCOc1ccccc1Cl	4%	28µM*	30%[10 µM]	-4%	u
SMILES	HTT aggregate	HPGD inh	HTT ATP protect	ALDH1A1 inh	LMNA splice mod
O=Cc1cn(Cc2ccc(F)cc2)c2ccccc12	u	x	-30%	0.13µM*	17%[46 µM]
Cc1cccc(N2C(=O)NC(=O)/C(=C\c3cc(C)n(-c4sc5c(c4C#N)CCCC5)c3C)C2=O)c1C	5µM*	4µM*	2%[10 µM]	0.25µM*	-4%
CC(=O)OCC1=C(C(=O)[O-])N2C(=O)[C@@H](NC(=O)CCC[C@@H](N)C(=O)[O-])[C@@H]2SC1.[Zn+2]	x	x	-9%[1.9 µM]	x	x
C=CCOC(=O)COc1cc(C)cc2oc(=O)c3c(c12)CCC3	6%	u	9%	u	4%
Cc1ccc(S(=O)(=O)NC(CC(=O)N2CCC3(CC2)OCCO3)c2ccco2)cc1 (configuration not stated)	-20%	-2%	-33%[10 µM]	13µM*	-3%
COc1ccc(C[C@@H]2NC[C@H](O)[C@@H]2OC(C)=O)cc1	x	-10%	-236%[17.1 µM]	-12%[20.9 µM]	u
O=C(Nc1ccc(Oc2ccc(Cl)cc2)c(Cl)c1)c1cc(I)cc(I)c1O	13µM*	x	-54%	x	x
CN(C)c1ccc(N)cc1	x	-7%	-153%	14µM*	x
CN1CCN(c2ccc([N+](=O)[O-])c3[nH]o[n+](=O)c23)CC1	x	x	-93%[10 µM]	x	x
CCOc1c(Cl)cc(CNc2ccc(S(N)(=O)=O)cc2)cc1OC	2%	25µM*	13%[10 µM]	-3%	u
CC1(C)CN=C(Nc2ccc(F)c(F)c2)S1	-20%	25µM*	-9%	-4%	-2%
O=c1[nH]sc2cc(F)ccc12	-101%	x	u	1.4µM*	u
c1ccc(OP(Oc2ccccc2)Oc2ccccc2)cc1	x	0%	-46%	-16%	x
COc1ccc(/C=C2\C(=O)NC(=O)N(CCC3=CCCCC3)C2=O)c(OC)c1	-4%	20µM*	3%[10 µM]	0.32µM*	-9%
c1ccc(C[N+]23CN4CN(CN(C4)C2)C3)cc1	x	-4%	-6%[10 µM]	-3%[13.5 µM]	x
O=C(CCN1CC2CCC(CC2)C1)c1cccs1	x	1%	10%[10 µM]	0.071µM*	x
OCC(CBr)(CBr)CBr	x	-9%	-47%	18µM*	x
COc1ccc(C(=O)O[C@H]2CC[C@@]3(C)[C@H]4CC[C@H]5[C@]3(C[C@]3(O)[C@H]6CN7C[C@H](C)CC[C@H]7[C@](C)(O)[C@]6(O)[C@H](O)C[C@]53O)O[C@]24O)cc1OC	x	-3%	7%[10 µM]	9%[13.5 µM]	x
NC(Cn1ccc(=O)[nH]c1=O)C(=O)O (configuration not stated)	x	-5%	x	11%	-12%
O=Cc1cn(Cc2ccc([N+](=O)[O-])cc2)c2ccccc12	3%	-17%	-7%[10 µM]	2.2µM*	u
CC(C)(C)c1ccc(O)c(C[N+](C)(C)C)c1	x	-16%	13%[10 µM]	15%[13.5 µM]	x
FC(F)(F)c1ccccc1CN1CCN(Cc2ccccc2)CC1	-2%	-13%	-15%	20µM*	10%
CC[C@@]12CCCN3CC[C@@]4(c5ccc(OC)c(O)c5N(C(C)=O)[C@H]4CC1)[C@H]32	x	x	29%	x	x
CCC(=O)O[C@H]1CC[C@H]2[C@@H]3CCC4=CC(=O)CC[C@]4(C)[C@H]3CC[C@]12C	-2%[20.6 µM]	-5%	u	-9%[20.9 µM]	u
CC(C)[C@@]1(NC(=O)[C@@H]2C[C@H]3c4cccc5[nH]cc(c45)C[C@@H]3N(C)C2)O[C@@]2(O)[C@H]3CCCN3C(=O)[C@@H](Cc3ccccc3)N2C1=O	x	x	-33%	x	x
Cc1cc(C=C2C(=O)N(C)C(=S)N(C)C2=O)c(C)n1C1CCCC1	-15%	-13%	-12%	22µM*	0%
CC1=CC(=O)c2c(O)cccc2C1=O	x	25µM*!	-18%[1.9 µM]	16µM*	x
